Results reported in PubChem BioAssay (EPA / NIEHS).
Values joined by “and” are separate entries in the source; they are usually repeats but may differ in a detail not shown here. Identical values can stand only once. Records with an inconclusive call do not appear. A structure can be active in one record and inactive in another. Active and inactive are the calls of the source. Rule for the calls: active = hit-call score of the fitted dose curve at least 0.9, where 1 is the maximum; inconclusive = response in the unintended direction; inactive = score below 0.9.

molecular target: Bile acid receptor (Homo sapiens) (UniProt Q96RI1); assay: OT_FXR_FXRSRC1_1440: Odyssey Thera (OT) 24-hour HEK293T Protein-Complementation Assay for Farnesoid X receptor/SRC-1 Co-activator (AID 2283384)
Method in brief: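 Single endpoint, analysed for increased fluorescence against DMSO controls. HEK293T cells carrying FXR and SRC-1 linked to complementary reporter halves were exposed to chemicals for 24 h before reading.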

Sequence of Bile acid receptor (Homo sapiens) (Q96RI1 whole entry, looked up): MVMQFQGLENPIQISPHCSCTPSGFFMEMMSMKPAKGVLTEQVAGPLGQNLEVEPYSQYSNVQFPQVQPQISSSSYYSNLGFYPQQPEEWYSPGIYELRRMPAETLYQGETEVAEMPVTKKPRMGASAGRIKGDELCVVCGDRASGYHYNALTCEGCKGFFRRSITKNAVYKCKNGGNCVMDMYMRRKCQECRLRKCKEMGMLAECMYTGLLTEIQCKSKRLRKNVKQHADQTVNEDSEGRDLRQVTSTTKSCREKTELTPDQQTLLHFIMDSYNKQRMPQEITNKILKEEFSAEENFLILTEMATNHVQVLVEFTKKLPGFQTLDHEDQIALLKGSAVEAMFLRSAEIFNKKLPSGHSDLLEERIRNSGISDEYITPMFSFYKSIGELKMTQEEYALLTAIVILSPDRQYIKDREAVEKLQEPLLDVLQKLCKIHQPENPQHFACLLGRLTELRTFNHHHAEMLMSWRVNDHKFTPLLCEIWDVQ

Structure (SMILES) | outcome | AC50
COP(=S)(OC)SCN1C(=O)c2ccccc2C1=O | inactive | 
CCC(C)c1ccc(O)cc1 (stereo not given) | inactive | 
CN(C)C(=O)Nc1ccc(Cl)cc1 |  | 66.9 µM (active)
Clc1ccccc1Cl | inactive | 
CN(C)[C@@H]1C(=O)C(C(N)=O)=C(O)[C@@]2(O)C(=O)C3=C(O)c4c(O)cccc4[C@@](C)(O)[C@H]3C[C@@H]12 | inactive | 
O=P(OCCCl)(OCCCl)OCCCl | inactive | 
CCOC(=O)[C@]1(c2ccccc2)Oc2ccccc2[C@@H]1N | inactive | 
CCCCCCCCOC(=O)c1ccc(C(=O)OCCCCCCCC)c(C(=O)OCCCCCCCC)c1 | inactive | 
Cc1cccc(N)c1N |  | 49.3 µM (active)
CN(C)c1ccccc1 | inactive | 
Clc1ccc(C(c2ccc(Cl)cc2)C(Cl)(Cl)Cl)cc1 | inactive | 
ClCCOCCCl | inactive | 
c1ccc(NNc2ccccc2)cc1 | inactive | 
CN(C)c1ccc(C(=O)c2ccc(N(C)C)cc2)cc1 |  | 0.699 µM (active)

molecular target: Retinoic acid receptor RXR-alpha (Homo sapiens) (UniProt P19793); assay: OT_NURR1_NURR1RXRa_0480: Odyssey Thera (OT) 8-hour HEK293T Protein Complementation Assay for Nurr1/retinoid X receptor (RXR) (AID 2283385)
Method in brief: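 Gain in fluorescent complementation signal over DMSO, measured 8 hours after chemical dosing of human kidney HEK293T cells, indicated enhanced Nurr1–RXRα association.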

Sequence of Retinoic acid receptor RXR-alpha (Homo sapiens) (P19793 whole entry, looked up, the tested form may be a part): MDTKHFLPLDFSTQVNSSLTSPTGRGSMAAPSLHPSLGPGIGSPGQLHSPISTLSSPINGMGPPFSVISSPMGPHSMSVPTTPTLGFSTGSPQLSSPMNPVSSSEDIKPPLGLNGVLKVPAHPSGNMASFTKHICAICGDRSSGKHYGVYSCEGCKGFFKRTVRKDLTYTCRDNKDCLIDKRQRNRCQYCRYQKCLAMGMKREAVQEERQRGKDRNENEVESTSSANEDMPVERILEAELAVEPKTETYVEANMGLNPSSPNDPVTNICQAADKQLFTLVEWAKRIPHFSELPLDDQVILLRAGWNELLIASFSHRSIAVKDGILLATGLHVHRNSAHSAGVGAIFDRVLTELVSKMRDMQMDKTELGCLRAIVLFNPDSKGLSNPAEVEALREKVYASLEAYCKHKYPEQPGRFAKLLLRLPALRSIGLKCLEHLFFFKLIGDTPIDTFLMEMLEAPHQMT

Structure (SMILES) | outcome | AC50
COP(=S)(OC)SCN1C(=O)c2ccccc2C1=O | inactive | 
c1ccc2c(c1)-c1cccc3cccc-2c13 | inactive | 
CCC(C)c1ccc(O)cc1 (stereo not given) | inactive | 
CN(C)C(=O)Nc1ccc(Cl)cc1 | inactive | 
CN(C)[C@@H]1C(=O)C(C(N)=O)=C(O)[C@@]2(O)C(=O)C3=C(O)c4c(O)cccc4[C@@](C)(O)[C@H]3C[C@@H]12 | inactive | 
c1ccc2c(c1)oc1ccccc12 | inactive | 
CC(C)(C)OOC(C)(C)CCC(C)(C)OOC(C)(C)C | inactive | 
O=[N+]([O-])c1ccc(Oc2ccc(Cl)cc2Cl)cc1 | inactive | 75.3 µM (active)
OCCCl | inactive | 
CCN(CC)CCO | inactive | 
Cc1cc(N=Nc2ccccc2C)ccc1N | inactive | 
CC(O)CCO (stereo not given) | inactive | 
O=P(OCCCl)(OCCCl)OCCCl | inactive | 
Oc1ccc2ccc3cccc4ccc1c2c34 | inactive | 
Clc1ccc(Cl)c(Cl)c1 | inactive | 
Cc1cccc(N)c1N | inactive | 33.9 µM (active)
CCCCOC(=O)c1ccccc1C(=O)OCc1ccccc1 | inactive | 
Clc1ccc(C(c2ccc(Cl)cc2)C(Cl)(Cl)Cl)cc1 |  | 70.1 µM (active)
ClCCOCCCl | inactive | 
c1ccc(NNc2ccccc2)cc1 | inactive | 
CN(C)c1ccc(C(=O)c2ccc(N(C)C)cc2)cc1 | inactive | 60.1 µM (active)

molecular target: Retinoic acid receptor RXR-alpha (Homo sapiens) (UniProt P19793); assay: OT_NURR1_NURR1RXRa_1440: Odyssey Thera (OT) 24-hour HEK293T Protein Complementation Assay for Nurr1/retinoid X receptor (RXR) (AID 2283386)
Method in brief: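 Cell-based binding reporter: HEK293T cells, 24 h exposure, fluorescence-detected fragment complementation, DMSO as baseline.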

Structure (SMILES) | outcome | AC50
c1ccc2c(c1)-c1cccc3cccc-2c13 | inactive | 
CCC(C)c1ccc(O)cc1 (stereo not given) | inactive | 
CN(C)C(=O)Nc1ccc(Cl)cc1 | inactive | 
Clc1ccccc1Cl | inactive | 
CN(C)[C@@H]1C(=O)C(C(N)=O)=C(O)[C@@]2(O)C(=O)C3=C(O)c4c(O)cccc4[C@@](C)(O)[C@H]3C[C@@H]12 | inactive | 
O=[N+]([O-])C(Br)(CO)CO | inactive | 
c1ccc2c(c1)oc1ccccc12 | inactive | 
CC(C)(C)OOC(C)(C)CCC(C)(C)OOC(C)(C)C | inactive | 
O=[N+]([O-])c1ccc(Oc2ccc(Cl)cc2Cl)cc1 | inactive | 
OCCCl | inactive | 
CCN(CC)CCO | inactive | 
Cc1cc(N=Nc2ccccc2C)ccc1N | inactive | 
CC(O)CCO (stereo not given) | inactive | 
O=P(OCCCl)(OCCCl)OCCCl | inactive | 
CCCCCCCCOC(=O)c1ccc(C(=O)OCCCCCCCC)c(C(=O)OCCCCCCCC)c1 | inactive | 
Oc1ccc2ccc3cccc4ccc1c2c34 | inactive | 9.46 µM (active)
Clc1ccc(Cl)c(Cl)c1 | inactive | 
Cc1cccc(N)c1N | inactive | 
CN(C)c1ccccc1 | inactive | 
CS(=O)(=O)NC(=O)c1cc(Oc2ccc(C(F)(F)F)cc2Cl)ccc1[N+](=O)[O-] | inactive | 
CCCCOC(=O)c1ccccc1C(=O)OCc1ccccc1 | inactive | 
Clc1ccc(C(c2ccc(Cl)cc2)C(Cl)(Cl)Cl)cc1 | inactive | 
ClCCOCCCl | inactive | 
c1ccc(NNc2ccccc2)cc1 | inactive | 82.8 µM (active)
CN(C)c1ccc(C(=O)c2ccc(N(C)C)cc2)cc1 | inactive | 

molecular target: Peroxisome proliferator-activated receptor gamma (Homo sapiens) (UniProt P37231); assay: OT_PPARg_PPARgSRC1_0480: Odyssey Thera (OT) 8-hour Protein-Complementation Assay for Peroxisome Proliferator-activated Receptor Gamma / SRC-1 Co-activator (AID 2283387);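 note: nuclear to cytoplasmic split Venus YFP fluorescence ratio reporting PPARg SRC-1 interaction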
Method in brief: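 Read-out: 488 nm N/C fluorescence ratio from complemented Venus YFP fragments, ≥350 cells per image, gain-of-signal fitted against DMSO baseline. Fusions of PPARg/SRC-1 with IFP1/IFP2 expressed transiently in HEK293T; compounds applied 8 h.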

Sequence of Peroxisome proliferator-activated receptor gamma (Homo sapiens) (P37231 whole entry, looked up, the tested form may be a part): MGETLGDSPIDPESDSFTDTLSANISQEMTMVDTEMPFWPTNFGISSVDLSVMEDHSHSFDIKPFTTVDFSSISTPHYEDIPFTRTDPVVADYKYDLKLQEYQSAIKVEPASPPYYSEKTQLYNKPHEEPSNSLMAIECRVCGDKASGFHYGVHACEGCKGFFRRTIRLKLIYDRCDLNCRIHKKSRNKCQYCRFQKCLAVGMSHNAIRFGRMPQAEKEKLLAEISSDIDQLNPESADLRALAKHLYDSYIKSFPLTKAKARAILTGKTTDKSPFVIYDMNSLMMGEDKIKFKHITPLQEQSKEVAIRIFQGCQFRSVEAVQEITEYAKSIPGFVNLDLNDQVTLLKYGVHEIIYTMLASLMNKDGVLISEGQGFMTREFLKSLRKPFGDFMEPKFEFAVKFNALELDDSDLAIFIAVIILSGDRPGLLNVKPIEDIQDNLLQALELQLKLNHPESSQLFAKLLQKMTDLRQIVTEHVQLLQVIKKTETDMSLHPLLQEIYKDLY

Structure (SMILES) | outcome | AC50
COP(=S)(OC)SCN1C(=O)c2ccccc2C1=O | inactive | 
c1ccc2c(c1)-c1cccc3cccc-2c13 | inactive | 
CN(C)C(=O)Nc1ccc(Cl)cc1 | inactive | 
CN(C)[C@@H]1C(=O)C(C(N)=O)=C(O)[C@@]2(O)C(=O)C3=C(O)c4c(O)cccc4[C@@](C)(O)[C@H]3C[C@@H]12 | inactive | 
CCOC(=O)[C@]1(c2ccccc2)Oc2ccccc2[C@@H]1N | inactive | 
Cc1cccc(N)c1N |  | 31.9 µM (active) and 66.9 µM (active)
CCCCOC(=O)c1ccccc1C(=O)OCc1ccccc1 | inactive | 
CN(C)c1ccc(C(=O)c2ccc(N(C)C)cc2)cc1 | inactive | 

molecular target: Peroxisome proliferator-activated receptor gamma (Homo sapiens) (UniProt P37231); assay: OT_PPARg_PPARgSRC1_1440: Odyssey Thera (OT) 24-hour Protein-Complementation Assay for Peroxisome Proliferator-activated Receptor Gamma/ SRC-1 Co-activator (AID 2283388);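 note: nuclear to cytoplasmic ratio of reconstituted Venus YFP fluorescence in fixed imaged cells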
Method in brief: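 Cells carrying the PPARg/SRC-1 fragment-complementation reporter receive compound for 24 hours, are fixed and counterstained with Draq5, then imaged. Increased nuclear relative to cytoplasmic YFP fluorescence above DMSO baseline indicates binding activity.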

Structure (SMILES) | outcome
COP(=S)(OC)SCN1C(=O)c2ccccc2C1=O | inactive
c1ccc2c(c1)-c1cccc3cccc-2c13 | inactive
CN(C)C(=O)Nc1ccc(Cl)cc1 | inactive
Clc1ccccc1Cl | inactive
CN(C)[C@@H]1C(=O)C(C(N)=O)=C(O)[C@@]2(O)C(=O)C3=C(O)c4c(O)cccc4[C@@](C)(O)[C@H]3C[C@@H]12 | inactive
O=[N+]([O-])C(Br)(CO)CO | inactive
O=[N+]([O-])c1ccc(Oc2ccc(Cl)cc2Cl)cc1 | inactive
OCCCl | inactive
CCN(CC)CCO | inactive
Cc1cc(N=Nc2ccccc2C)ccc1N | inactive
CC(O)CCO (stereo not given) | inactive
O=P(OCCCl)(OCCCl)OCCCl | inactive
CCOC(=O)[C@]1(c2ccccc2)Oc2ccccc2[C@@H]1N | inactive
CCCCCCCCOC(=O)c1ccc(C(=O)OCCCCCCCC)c(C(=O)OCCCCCCCC)c1 | inactive
Clc1ccc(Cl)c(Cl)c1 | inactive
Cc1cccc(N)c1N | inactive
O=C(N[C@H](c1ccccc1)[C@@H]1CN2CCC1CC2)c1c(Cl)ccc(C(F)(F)F)c1Cl | inactive
CS(=O)(=O)NC(=O)c1cc(Oc2ccc(C(F)(F)F)cc2Cl)ccc1[N+](=O)[O-] | inactive
CCCCOC(=O)c1ccccc1C(=O)OCc1ccccc1 | inactive
Clc1ccc(C(c2ccc(Cl)cc2)C(Cl)(Cl)Cl)cc1 | inactive
ClCCOCCCl | inactive
CN(C)c1ccc(C(=O)c2ccc(N(C)C)cc2)cc1 | inactive
